# Measurements from PMC4336329 (PLoS ONE, 2015).
# About 14,000 (4.5%) of roughly 310,000 compounds showed an effect of 50% or more. Effects have a minus sign here. Many of the other results were omitted from the sample, so strong results are more common in it than they were.
# Target: human ether-à-go-go-related gene (hERG) potassium channel (human, UniProt Q12809)
# Test: primary screen, population patch clamp on CHO cells stably expressing hERG; higher = less effect of the substance
# 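Further: peak tail current of the secondary pulse compared with the same well before compound.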
# human ether-à-go-go-related gene (hERG) potassium channel, sequence (Q12809 whole entry, looked up): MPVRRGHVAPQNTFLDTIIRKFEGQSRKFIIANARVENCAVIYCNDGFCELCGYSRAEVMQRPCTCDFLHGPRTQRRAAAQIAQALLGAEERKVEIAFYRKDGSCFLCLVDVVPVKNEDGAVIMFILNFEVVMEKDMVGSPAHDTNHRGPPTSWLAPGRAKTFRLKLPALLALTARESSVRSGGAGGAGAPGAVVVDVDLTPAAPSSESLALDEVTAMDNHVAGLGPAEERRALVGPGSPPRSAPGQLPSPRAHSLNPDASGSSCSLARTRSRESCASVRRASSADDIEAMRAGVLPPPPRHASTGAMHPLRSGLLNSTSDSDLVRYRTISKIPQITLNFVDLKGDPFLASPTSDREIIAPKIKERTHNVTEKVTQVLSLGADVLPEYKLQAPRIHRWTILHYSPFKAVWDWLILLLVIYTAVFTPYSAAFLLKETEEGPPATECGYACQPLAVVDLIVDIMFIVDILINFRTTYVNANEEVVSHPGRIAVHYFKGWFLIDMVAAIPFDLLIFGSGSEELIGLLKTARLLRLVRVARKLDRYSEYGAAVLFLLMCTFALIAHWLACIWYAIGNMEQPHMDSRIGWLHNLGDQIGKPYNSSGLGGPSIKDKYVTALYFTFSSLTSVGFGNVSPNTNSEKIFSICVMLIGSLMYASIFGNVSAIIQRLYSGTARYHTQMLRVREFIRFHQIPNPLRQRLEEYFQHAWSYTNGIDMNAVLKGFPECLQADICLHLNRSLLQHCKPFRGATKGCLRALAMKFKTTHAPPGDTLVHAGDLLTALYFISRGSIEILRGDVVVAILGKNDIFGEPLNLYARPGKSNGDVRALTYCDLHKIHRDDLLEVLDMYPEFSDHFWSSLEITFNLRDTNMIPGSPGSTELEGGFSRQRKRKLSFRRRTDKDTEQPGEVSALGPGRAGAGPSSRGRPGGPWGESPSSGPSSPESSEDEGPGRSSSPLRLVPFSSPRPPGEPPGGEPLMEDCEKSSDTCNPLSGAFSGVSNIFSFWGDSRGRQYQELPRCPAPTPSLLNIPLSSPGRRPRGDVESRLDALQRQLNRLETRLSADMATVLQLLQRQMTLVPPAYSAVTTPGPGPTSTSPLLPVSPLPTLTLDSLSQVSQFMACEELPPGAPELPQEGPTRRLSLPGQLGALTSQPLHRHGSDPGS
row,Compound,"hERG current change (%, negative = inhibition) at 10uM [%]"
1,O=C(CN1CCN(C(=O)c2cccc(S(=O)(=O)N3CCCC3)c2)CC1)Nc1ccccc1Cl,-66.8
2,CCOC(=O)C(C)Sc1nnc(Cc2cc(=O)[nH]c(=O)[nH]2)n1-c1ccc(Cl)cc1 (stereo not shown),2.15
3,COc1ccc2c(c1)c(C(=O)N/N=C/c1ccc(Cl)cc1)c(C)n2C,-58.6
4,OC(CNCc1ccccn1)c1ccccc1 (stereo not shown),-3.94
5,O=C(c1cc(C2CC2)on1)N1CCCC(N2CCN(c3cccc(C(F)(F)F)c3)CC2)C1 (stereo not shown),-48.7
6,COc1ccc(OCC(=O)Nc2ccc3c(c2)n(C)c(=O)n3C)cc1,-3.51
7,CCn1c(CN2CCCCCC2=O)nnc1SCc1cnc(-c2ccccc2)s1,-19.3
8,COc1ccc(OC)c(NC(=O)c2cc(S(=O)(=O)N(C)C)ccc2N2CCCC2)c1,-68.1
9,CCOc1ccccc1CNCCc1ccc2c(c1)OCO2.Cl,-32.8
10,Cc1onc(-c2c(F)cccc2Cl)c1C(=O)Nc1c(C)n(C)n(-c2ccccc2)c1=O,0.00478
11,COc1ccc(COC(=O)CCNC(=O)c2ccc(Cl)cc2)cc1,-32.5
12,C=CCNc1oc(-c2ccco2)nc1S(=O)(=O)c1ccccc1,-4.58
13,O=C(CCc1nnc2ccc(N3CCC4(CC3)OCCO4)nn12)Nc1ccc(F)cc1,-40.2
14,CN(Cc1ccccn1)C(=O)C1CCC(=O)N(CCc2ccc(Cl)cc2)C1 (stereo not shown),-53.1
15,COc1ccc(CC(=O)N2N=C(C)CC2(O)c2cccnc2)cc1OC (stereo not shown),-17
16,O=C(O)C1CCCC2CN3CCc4c([nH]c5ccccc45)C3C(O)C21 (stereo not shown),13.7
17,CCC(=O)c1ccc(OCC(=O)N2CCN(S(=O)(=O)c3ccc(Cl)s3)CC2)cc1,-4.53
18,CC1CCCCN1CCNC(=O)CN1C(=O)CSc2ccc(S(=O)(=O)N3CCCCC3)cc21 (stereo not shown),-17.6
19,CNC(=O)NC(=O)COC(=O)CCc1nc(=O)c2ccccc2n1C,-19.2
20,CCOC(=O)C1CCN(S(=O)(=O)c2ccc3c(c2)N(C(C)=O)CCO3)CC1,-67.2
21,N#C/C(=C\c1ccco1)C(=O)NCc1ccccc1,4.87
22,COc1ccc(C(=O)NCc2ccon2)cc1OC1CCN(C(C)C)CC1,-45.6
23,CC(C)(C)c1ccc(OCC(O)CN2CCc3ccccc3C2)cc1.Cl (stereo not shown),-50.3

row,Compound,"hERG current change (%, negative = inhibition) at 10uM [%]"
1,COc1ccc(N2CCN(Cc3cc4c(cc3O)CCC4)CC2)cc1,-12.4
2,Cc1cccc(-n2cc(CN3CCCN(C=O)CC3)c(-c3cccc(F)c3)n2)c1,-10.8
3,Cc1ccc(NC(=S)N(CCN(C)C)C(C)c2ccco2)cc1C (stereo not shown),-44.3
4,CCc1ccc(NC(=O)c2ccccc2Br)cc1,-11.2
5,CCc1nn(CCCC(=O)NCc2ccc(OC(C)C)cc2)c(=O)c2cc3occc3n12,-54.4
6,Cc1ccc(C(=O)Nc2ccc(C)c(S(=O)(=O)Nc3ccccc3Cl)c2)s1,-6.43
7,COC(=O)c1ccc(C(C(=O)NCc2ccccc2)N(Cc2ccco2)C(=O)c2cnccn2)cc1 (stereo not shown),-25.4
8,CC(=O)N1CCN(c2ncnc3sc(-c4ccccc4)cc23)CC1,-44.4
9,CC1(C(=O)OCc2cc(=O)n3cc(Br)ccc3n2)CC1(Cl)Cl (stereo not shown),-54.3
10,Cc1ccc(-c2nc(N(C)C3CCN(C)CC3)c3ccccc3n2)cc1,-24.4
11,CN(C)CCCn1c(SCc2c(Cl)cccc2Cl)nnc1-c1ccncc1.O=C(O)C(=O)O,-0.471
12,Cc1ccc(C(=O)NNC(=O)C(C)Oc2ccc3ccccc3c2)o1 (stereo not shown),-13.2
13,CC(=O)Nc1cccc(NC(=O)CSc2nnc3ccc(-c4ccncc4)nn23)c1,-17.8
14,COc1ccc(C2CC(=O)C=C(NCCC(C)C)C2)cc1 (stereo not shown),-73.2
15,COc1cccc(C2c3[nH]c4ccccc4c3C[C@H]3C(=O)N(c4ccccc4C(=O)NCCCN4CCOCC4)C(=O)N23)c1 (stereo partly shown),-19.9
16,Cc1cc(C(=O)NC2CCCc3c2cnn3-c2ccc(C)c(C)c2)no1 (stereo not shown),-42.9
17,N#Cc1ccsc1NC(=O)CN1CCN(Cc2ccccc2)CC1,-66.4
18,COc1cc(C(=O)N(C)CCOc2ccc(C)cc2)ccc1OC1CCN(C(C)=O)CC1,8.41
19,c1ccc(CCn2nnnc2CN2CCC(n3nnc4ccccc43)CC2)cc1,-36.4
20,O=C(Nc1ccc(S(=O)(=O)Nc2ncccn2)cc1)c1cccc(S(=O)(=O)N2CCCC2)c1,-4.1
21,O=C(O)c1ccc(/C=N/Nc2ncc(C(F)(F)F)cc2Cl)cc1,3.54
22,Cl.Nc1ncnc2sc3c(c12)CCNC3,25.4
23,CCOc1ccccc1NC(=O)CSc1nnc(Cn2c(=O)sc3ccccc32)n1C,-61.9
